Among the data in publication PMC4053984, “DNA binding specificities of the long zinc-finger recombination protein PRDM9” are binding signal values, retold here.

In this assay the target is PRDM9Cst (Mus musculus (CAST/EiJ)). Put plainly: competition EMSA; competition against biotin-labeled 75-bp Hlx1 B6 oligo; 10 mM Tris pH 7.5, 50 mM KCl, 1 mM DTT, 50 ng/ul poly(dI/dC), 0.05% NP-40, crude E. coli extract 3 ul in 20 ul; 1 h with unlabeled competitor, then 4 h with biotin-labeled 75-bp Hlx1; temperature not stated; high values mean tight binding. As to conditions: tags: N-terminal His tag (pBAD/HisB); dsDNA, one strand shown.
Sequence of PRDM9Cst (Mus musculus (CAST/EiJ)) (chain, as listed by the source): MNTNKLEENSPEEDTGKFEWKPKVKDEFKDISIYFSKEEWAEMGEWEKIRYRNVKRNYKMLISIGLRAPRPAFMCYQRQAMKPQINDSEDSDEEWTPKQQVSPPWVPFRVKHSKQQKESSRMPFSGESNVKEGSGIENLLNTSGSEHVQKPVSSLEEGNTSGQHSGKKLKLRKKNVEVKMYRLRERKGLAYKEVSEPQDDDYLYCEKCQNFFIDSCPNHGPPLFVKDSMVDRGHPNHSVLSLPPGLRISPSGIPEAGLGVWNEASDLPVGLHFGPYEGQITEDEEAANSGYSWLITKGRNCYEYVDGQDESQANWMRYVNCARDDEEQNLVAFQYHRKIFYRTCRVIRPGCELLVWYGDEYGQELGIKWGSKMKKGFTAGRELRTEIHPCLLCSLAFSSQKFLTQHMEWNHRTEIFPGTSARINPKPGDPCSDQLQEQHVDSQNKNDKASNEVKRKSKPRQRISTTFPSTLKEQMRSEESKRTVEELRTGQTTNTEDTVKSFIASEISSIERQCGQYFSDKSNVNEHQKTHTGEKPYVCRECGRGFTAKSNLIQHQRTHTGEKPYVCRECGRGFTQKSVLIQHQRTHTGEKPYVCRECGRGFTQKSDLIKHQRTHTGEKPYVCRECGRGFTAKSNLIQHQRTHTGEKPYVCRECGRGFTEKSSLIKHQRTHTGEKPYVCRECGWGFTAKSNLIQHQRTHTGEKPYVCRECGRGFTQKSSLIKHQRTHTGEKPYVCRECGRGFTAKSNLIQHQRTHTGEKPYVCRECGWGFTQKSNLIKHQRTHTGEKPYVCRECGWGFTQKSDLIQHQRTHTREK
In the case of ATAGTGTGCAGATTTGGACCCTGCCCTTTCTTT, the binding signal was 0.1 Bmut (0 = wild type, -1 = scrambled).

Take ATAGTGTGCAGACTTGGACCCTACCCTTTCTTT: the binding signal was 0.1 Bmut (0 = wild type, -1 = scrambled).

With ATAGTGTGCAGACTAGGACCCTGCCCTTTCTTT, the binding signal is 0 Bmut (0 = wild type, -1 = scrambled).

ATAGTCTGCAGACTTGGACCCTGCCCTTTCTTT: the binding signal was 0.1 Bmut (0 = wild type, -1 = scrambled).

Consider ATAGTGTGCAGACTTGGCCCCTGCCCTTTCTTT, for which the binding signal is -0.9 Bmut (0 = wild type, -1 = scrambled).

With ATAGTGTGCAGACTTGGACCCTGCCCTTCCTTT, the binding signal was -0.1 Bmut (0 = wild type, -1 = scrambled).

Take ATAGTGTGCAGACTTGGACCCTGTCCTTTCTTT: the binding signal is 0.02 Bmut (0 = wild type, -1 = scrambled).

In the case of ATAGTGTGCAGACTTGGACCCTGCCCTGTCTTT, the binding signal is 0.01 Bmut (0 = wild type, -1 = scrambled).

Turning to ATAGTGTGCAGACTTGGACCCTGCCTTTTCTTT, the binding signal was 0.15 Bmut (0 = wild type, -1 = scrambled).

Take ATAGTGTGCAGACTTGGACCCTGCCCTTTGTTT: the binding signal is -0 Bmut (0 = wild type, -1 = scrambled).

For the sequence ATAGTGTGCAGACTTGGGCCCTGCCCTTTCTTT, the binding signal was 0.3 Bmut (0 = wild type, -1 = scrambled).

Regarding ATAGTGTGCAGACTTGGACCCTTCCCTTTCTTT, the binding signal is -0.3 Bmut (0 = wild type, -1 = scrambled).

ATAGTGTGCAGACTTGGACCCTGCCCTTTCATT: the binding signal was 0.08 Bmut (0 = wild type, -1 = scrambled).

As for ATAGTGTGCAGACTTGGACCCCGCCCTTTCTTT, the binding signal was -0.1 Bmut (0 = wild type, -1 = scrambled).

Take ATAGTGTGCAGACTTGGACCCTGGCCTTTCTTT: the binding signal was 0.03 Bmut (0 = wild type, -1 = scrambled).

For the sequence ATAGTGTGCAGACTTGGACCCTGCCCTTACTTT, the binding signal is -0.1 Bmut (0 = wild type, -1 = scrambled).

With ATAGTGTGCACACTTGGACCCTGCCCTTTCTTT, the binding signal is -0.2 Bmut (0 = wild type, -1 = scrambled).

ATAGTGTGCAGACTTGGACCCTGCCCTTTCGTT: the binding signal was 0.12 Bmut (0 = wild type, -1 = scrambled).

As for ATAGTGTGCAGACTTGGAACCTGCCCTTTCTTT, the binding signal is -0.1 Bmut (0 = wild type, -1 = scrambled).

As for ATAGTGTGCAGGCTTGGACCCTGCCCTTTCTTT, the binding signal was -0.1 Bmut (0 = wild type, -1 = scrambled).

On to ATAGTGTGCAGACTTGCACCCTGCCCTTTCTTT, for which the binding signal was -0.2 Bmut (0 = wild type, -1 = scrambled).

For ATAGTGTGAAGACTTGGACCCTGCCCTTTCTTT, the binding signal was -0.1 Bmut (0 = wild type, -1 = scrambled).

Consider ATAGTGTGCAGACTTGGACCCTGCCATTTCTTT, for which the binding signal was -0.1 Bmut (0 = wild type, -1 = scrambled).

With ATAGTGTGTAGACTTGGACCCTGCCCTTTCTTT, the binding signal was 0 Bmut (0 = wild type, -1 = scrambled).

Consider ATAGTGTGCAGACTTGGACCCTGCCCCTTCTTT, for which the binding signal is 0.19 Bmut (0 = wild type, -1 = scrambled).

Consider ATCGTGTGCAGACTTGGACCCTGCCCTTTCTTT, for which the binding signal was -0.1 Bmut (0 = wild type, -1 = scrambled).

As to ATAGTGTGCAGACTTGGACCGTGCCCTTTCTTT, the binding signal is 0.06 Bmut (0 = wild type, -1 = scrambled).

Regarding ATAGTGTGCAGACTTGGACCCTGCCCTTTCTTG, the binding signal was 0.09 Bmut (0 = wild type, -1 = scrambled).

Take ATAGTGTGCAGACTTGTACCCTGCCCTTTCTTT: the binding signal was -0.8 Bmut (0 = wild type, -1 = scrambled).

Turning to ATAGTGTGCAGACTTGGACCCTGCCCTATCTTT, the binding signal was 0.13 Bmut (0 = wild type, -1 = scrambled).

Consider ATAGCGTGCAGACTTGGACCCTGCCCTTTCTTT, for which the binding signal was -0.5 Bmut (0 = wild type, -1 = scrambled).
